Experimental findings from PubChem BioAssay are described below.

Experiment [1] can be described thus: inhibitors of TNFa-induced NFkB p65 translocation, primary screen, imaging, HUVEC, MLSMR starter and 10KST1 sets (AID 438;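 active means inhibition above 20% together with a positive visual image hit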;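 further: compound added about 3h40 before a 20 min TNFalpha stimulation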;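 on inhibition: signal is the nuclear over cytoplasmic p65 intensity ratio per well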). Conditions: HUVEC TNFa-induced p65 nuclear translocation; cell count: measured here: nuclei count (cytotoxicity indicator), at 2.08 µM; inhibition: at 2 µM, stronger effect = higher value, 0% TNFa-plus-vehicle, 100% no-TNFa wells.
Experiment [2] is described as follows: reduction of polyQ htt aggregates in cells – imaging, exon1htt(103Q)mCFP cells, high-content imaging, primary screen (AID 483;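 active means visual image review flags a hit and inhibition of aggregation exceeds 20%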;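 further: compound exposure lasted 3 days before fixation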;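 on nuclei count: percent of the per-plate median nuclei count of sample wells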). As to conditions: exon1htt(103Q)mCFP cell line, aggregate imaging, at 2 µM; inhibition of aggregation: stronger effect = higher value; nuclei count: measured here: cell count, toxicity.
Experiment [3] is described as follows: endothelial E-selectin expression blockers – imaging, HUVEC, immunofluorescence, MLSMR starter and 10KST1 sets, primary screen (AID 487).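 On inhibition: signal is fraction of cell area covered by stained E-selectin grains.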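 On nuclei count: 100% = median nuclei count of all wells on the same plate.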 Conditions: HUVEC TNFalpha-induced E-selectin immunofluorescence imaging, at 2 µM; inhibition: stronger effect = higher value; nuclei count: measured here: cell number, toxicity.
Experiment [4] concerns the target Voltage-gated potassium channel subunit beta-2 (Rattus norvegicus) (UniProt P62483). Briefly: inhibitors of rat Kvbeta2 reductase activity – biochemical, NADPH fluorescence, primary screen (AID 622;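 active means fluorescence slope higher than the sample average by over 3 SD, cut at about -0.22 in these data, passing the limit was not always enough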;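 further: slope of raw intensity against log time taken from 70 to 1610 s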). As to conditions: recombinant KvBeta, 4-cyanobenzaldehyde reduction, at 10 µM, stronger effect = higher value.
For experiment [5] the target is unchanged. Briefly: enhancers of rat Kvbeta2 NADPH turnover – biochemical, NADPH fluorescence, primary screen (AID 623;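 active means NADPH fluorescence slope more negative than the mean of all samples by about 3 SD, 99.7% confidence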;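 further: fluorescence intensity change per second fitted from 20 to 320 s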). Conditions: Recombinant KvBeta, NADPH fluorescence decrease slope, 10 min; at 10 µM; stronger effect = lower value.
In experiment [6] the target is Alpha-2C adrenergic receptor (Homo sapiens) (UniProt P18825). Briefly: compounds altering alpha2C-coupled GIRK flux – cell-based, HEK293 alpha2C/GIRK1/2, thallium flux, primary screen (AID 624;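 active means fluorescence slope after compound addition differing from the mean of all screened samples at 99.7% confidence, in either direction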;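 further: slope of fluorescence ratio to pre-addition baseline per second over 15 to 24 s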). Conditions: thallium flux BTC fluorescence, at 10 µM, actives lie on both sides.
Experiment [7] is described as follows: blockers of RIG-like receptor reporter activation – cell-based, Sendai virus stimulus, luciferase, 10K MLSCN set, TLR/RLR signaling modifier project, primary screen (AID 602276;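 active means inhibition at or above 50% at 10 µM; inactive means inhibition below 50%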;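 further: firefly luciferase from ISG56 promoter only with Renilla not read in this screen; 0% = Sendai virus plus DMSO and 100% = medium plus DMSO without virus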). As to conditions: HEK293 RL24 IRF3 luciferase reporter, at 10 µM, stronger effect = higher value.
Experiment [8] can be described thus: TLR3 IRF3 reporter activation blockers – cell-based, poly I:C stimulus, luciferase, 10K MLSCN set, primary screen (AID 602277;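 active means inhibition of the reporter signal at or above 50%; inactive means inhibition below 50%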). Conditions: HEK293-TLR3 RL24 IRF3 luciferase reporter, at 10 µM, stronger effect = higher value.

Calls of active or inactive are those of the source.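 How the source made its calls, unless noted: active means visually confirmed hit in the image check and inhibition above 20%; inconclusive means visually confirmed hit but inhibition not above 20%; inactive means no visual hit in the image check.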

Alpha-2C adrenergic receptor (Homo sapiens), sequence (P18825 whole entry, looked up): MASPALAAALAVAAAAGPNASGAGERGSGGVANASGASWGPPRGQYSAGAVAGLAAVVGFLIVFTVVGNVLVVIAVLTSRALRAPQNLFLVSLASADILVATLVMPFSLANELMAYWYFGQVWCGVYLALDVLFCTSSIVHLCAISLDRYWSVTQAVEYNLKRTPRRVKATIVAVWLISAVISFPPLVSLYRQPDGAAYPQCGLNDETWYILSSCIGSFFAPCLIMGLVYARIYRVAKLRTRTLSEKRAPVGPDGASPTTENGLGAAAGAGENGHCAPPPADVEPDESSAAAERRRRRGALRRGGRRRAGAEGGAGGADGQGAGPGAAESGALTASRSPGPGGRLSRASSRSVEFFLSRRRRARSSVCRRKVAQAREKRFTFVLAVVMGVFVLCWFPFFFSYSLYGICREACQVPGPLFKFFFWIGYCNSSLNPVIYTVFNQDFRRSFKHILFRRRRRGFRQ
Voltage-gated potassium channel subunit beta-2 (Rattus norvegicus), sequence (P62483 whole entry, looked up): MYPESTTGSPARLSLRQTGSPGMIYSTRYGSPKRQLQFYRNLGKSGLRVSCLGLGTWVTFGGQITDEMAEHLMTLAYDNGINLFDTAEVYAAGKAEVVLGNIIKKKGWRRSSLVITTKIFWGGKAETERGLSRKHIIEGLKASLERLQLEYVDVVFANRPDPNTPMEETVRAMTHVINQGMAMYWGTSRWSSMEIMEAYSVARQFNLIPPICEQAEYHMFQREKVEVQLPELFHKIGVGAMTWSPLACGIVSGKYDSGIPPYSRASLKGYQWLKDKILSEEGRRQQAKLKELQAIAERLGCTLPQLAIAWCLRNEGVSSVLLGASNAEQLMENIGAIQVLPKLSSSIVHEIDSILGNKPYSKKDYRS

For `CC1=C(C)C(=O)NC(Nc2nc(C)c3cc(C)cc(C)c3n2)N1` (centres undefined), in experiment [1], the cell count came out at 540. For the same compound, the inhibition (in general, the relative decrease from the control value, in per cent) in experiment [1] was -14.3% (inactive); in experiment [3], 5.2% (inactive); in experiment [7], 7.09% (inactive); in experiment [8] it was -49.5% (inactive). Also, the inhibition of aggregation in experiment [2] was -9.7% (inactive). Besides, the nuclei count is 103% in experiment [2] and 115% in experiment [3]. Moreover, in experiment [4], the fluorescence slope is -0.285 (inactive). Besides, the NADPH fluorescence slope in experiment [5] was -2.3e-05 (inactive). The slope in experiment [6] is 0.00676 (inactive).
With `O=C(OCN1C(=O)c2ccccc2C1=O)c1ccc2c(=O)n3c(nc2c1)CCC3`, the cell count in experiment [1] was determined as 380. For the same compound, the inhibition in experiment [1] was -26.1% (inactive); in experiment [3], 74.4% (inactive); in experiment [7], 5.92% (inactive); in experiment [8], 16.5% (inactive). In addition, the inhibition of aggregation in experiment [2] was 29.8% (inactive). The figures for the nuclei count in experiment [2] and in experiment [3] were 79.3% and 96.4%, respectively. Further, the fluorescence slope in experiment [4] was -0.581 (inactive). For the same compound, in experiment [5], the NADPH fluorescence slope was -6.9e-05 (inactive). In experiment [6], the slope is 0.00527 (inactive).
As for `C=CCSc1nnc(Cc2c(C)[nH]c3ccccc23)o1`, in experiment [1], the cell count was found to be 800. Moreover, the inhibition was 3.5% (inactive) in experiment [1], -15.9% (inactive) in experiment [3], 7.53% (inactive) in experiment [7] and 15% (inactive) in experiment [8]. The inhibition of aggregation in experiment [2] was 20.5% (inactive). The nuclei count in experiment [2] is 92.7%; in experiment [3] it was 118%. Also, in experiment [4], the fluorescence slope is -0.427 (inactive). For the same compound, the NADPH fluorescence slope in experiment [5] is -6e-05 (inactive). In experiment [6], the slope is 0.00499 (inactive).
Regarding `CON(C)c1nc(Oc2ccc(=O)[nH]n2)nc(N(C)C)n1`, the cell count in experiment [1] came out at 678. For the same compound, the inhibition in experiment [1] is -6.2% (inactive); in experiment [3], -48.5% (inactive); in experiment [7], 16.3% (inactive); in experiment [8] it was 19.3% (inactive). In addition, the inhibition of aggregation in experiment [2] is -9.5% (inactive). Further, the nuclei count was found to be 85.9% in experiment [2] and 101% in experiment [3]. The fluorescence slope in experiment [4] was -0.351 (inactive). Further, in experiment [5], the NADPH fluorescence slope is 1.4e-05 (inactive). Further, in experiment [6], the slope is 0.00477 (inactive).
For `Cc1cc(C)n(CC(=O)NC2CCCCC2)n1`, the cell count in experiment [1] came out at 406. The inhibition in experiment [1] was -0.6% (inactive); in experiment [3], -225% (inactive); in experiment [7] it was 14.7% (inactive); in experiment [8] it was 18% (inactive). The inhibition of aggregation in experiment [2] is -4.9% (inactive). Further, the nuclei count in experiment [2] was 105%; in experiment [3], 114%. The fluorescence slope in experiment [4] is -0.468 (inactive). Also, the NADPH fluorescence slope in experiment [5] is -1.5e-06 (inactive). In experiment [6], the slope was 0.00622 (inactive).
Regarding `Cc1ccc2c(c1)-c1c(cnn1CC(=O)Nc1ccccc1N1CCN(C)CC1)CO2`, the cell count in experiment [1] was found to be 521. For the same compound, the inhibition in experiment [1] is -10.8% (inactive); in experiment [3], -3.4% (inactive); in experiment [7] it was 3.02% (inactive); in experiment [8] it was 7.29% (inactive). Also, the inhibition of aggregation in experiment [2] was -22% (inactive). Besides, the nuclei count was determined as 66.8% in experiment [2] and 108% in experiment [3]. In addition, the fluorescence slope in experiment [4] was -0.507 (inactive). Besides, the NADPH fluorescence slope in experiment [5] is -9e-06 (inactive). Besides, the slope in experiment [6] was 0.00599 (inactive).
For the compound `Cc1ccc(S(=O)(=O)CC(=O)N2CCCCCC2)cc1`, the cell count in experiment [1] is 615. Also, the inhibition in experiment [1] was 9.2% (inactive); in experiment [3] it was -33% (inactive); in experiment [7] it was -16.3% (inactive); in experiment [8] it was -15.4% (inactive). In addition, the inhibition of aggregation in experiment [2] was 17% (inactive). Moreover, the nuclei count stood at 103% in experiment [2] and 112% in experiment [3]. Besides, in experiment [4], the fluorescence slope is -0.504 (inactive). Also, in experiment [5], the NADPH fluorescence slope is -5.2e-05 (inactive). Also, the slope in experiment [6] was 0.0061 (inactive).
Regarding `Cc1ccc2nc3c(cc(C(=O)NCC4CCCO4)n3C)c(=O)n2c1` (centres undefined), the cell count in experiment [1] was determined as 405. For the same compound, the inhibition was 9.7% (inactive) in experiment [1], -25.5% (inactive) in experiment [3], -21.8% (inactive) in experiment [7] and -39.8% (inactive) in experiment [8]. The inhibition of aggregation in experiment [2] was 2.7% (inactive). In addition, the nuclei count in experiment [2] came to 111%; in experiment [3] it was 114%. Moreover, in experiment [4], the fluorescence slope is -0.0813 (active). Also, in experiment [5], the NADPH fluorescence slope is -3.2e-06 (inactive). In addition, in experiment [6], the slope was 0.00481 (inactive).
As to `C/C(=C\C(=O)c1ccc(F)cc1)Nc1ccc(N2CCOCC2)cc1`, the cell count in experiment [1] was 412. Besides, the inhibition was -7.9% (inactive) in experiment [1], -1.4% (inactive) in experiment [3], -13.9% (inactive) in experiment [7] and -43.6% (inactive) in experiment [8]. In experiment [2], the inhibition of aggregation was 20.9% (inactive). For the same compound, the nuclei count in experiment [2] came to 86.5%; in experiment [3] it was 99.6%. Further, the fluorescence slope in experiment [4] was -0.532 (inactive). The NADPH fluorescence slope in experiment [5] was 3.5e-06 (inactive). Moreover, the slope in experiment [6] was 0.00495 (inactive).
Regarding `O=C1c2ccccc2C(Nc2ccc(F)cc2F)N1CCN1CCOCC1` (centres undefined), in experiment [1], the cell count was 791. In addition, the inhibition in experiment [1] was 1.8% (inactive); in experiment [3] it was -46.2% (inactive); in experiment [7] it was 13.8% (inactive); in experiment [8], 38.8% (inactive). In addition, the inhibition of aggregation in experiment [2] was 19.4% (inactive). For the same compound, the nuclei count was 101% in experiment [2] and 124% in experiment [3]. In experiment [4], the fluorescence slope was -0.416 (inactive). In addition, the NADPH fluorescence slope in experiment [5] is -3.1e-05 (inactive). Further, the slope in experiment [6] is 0.00478 (inactive).
Consider `O=C(NCCN1CCOCC1)C1CCC(=O)N1Cc1ccccc1Cl` (centres undefined), for which the cell count in experiment [1] is 648. The inhibition in experiment [1] is -11.4% (inactive); in experiment [3], 6.7% (inactive); in experiment [7], 10.4% (inactive); in experiment [8] it was 21% (inactive). Moreover, the inhibition of aggregation in experiment [2] was 7.5% (inactive). Further, the figures for the nuclei count in experiment [2] and in experiment [3] were 92.1% and 87.7%, respectively. Moreover, the fluorescence slope in experiment [4] is -0.512 (inactive). For the same compound, in experiment [5], the NADPH fluorescence slope is 2e-07 (inactive). Also, in experiment [6], the slope was 0.00614 (inactive).
With `CCOc1ccc(CCN2C(=O)C3C4C=CC(C4)C3C2=O)cc1OCC` (centres undefined), the cell count in experiment [1] was 626. Further, the inhibition was 2.9% (inactive) in experiment [1], -51.4% (inactive) in experiment [3], 16.8% (inactive) in experiment [7] and 36.6% (inactive) in experiment [8]. Moreover, the inhibition of aggregation in experiment [2] was -33.6% (inactive). For the same compound, the figures for the nuclei count in experiment [2] and in experiment [3] were 134% and 112%, respectively. In addition, in experiment [4], the fluorescence slope is -0.551 (inactive). Moreover, the NADPH fluorescence slope in experiment [5] was -1.1e-05 (inactive). In experiment [6], the slope is 0.00791 (inactive).
Regarding `COC(=O)c1oc2ccc(Br)cc2c1NC(C)=O`, the cell count in experiment [1] came out at 644. For the same compound, the inhibition in experiment [1] was -0.8% (inactive); in experiment [3], -28.5% (inactive); in experiment [7] it was 16.9% (inactive); in experiment [8], 30.7% (inactive). For the same compound, in experiment [2], the inhibition of aggregation is 35.6% (active). The nuclei count in experiment [2] is 90.2%; in experiment [3] it was 112%. Further, the fluorescence slope in experiment [4] is -0.575 (inactive). Also, the NADPH fluorescence slope in experiment [5] is -3.5e-05 (inactive). Besides, the slope in experiment [6] is 0.00664 (inactive).
For `CCOc1ccccc1C(=O)NCC(=O)OCC(=O)N1C(C)CCCC1C` (centres undefined), the cell count in experiment [1] amounted to 683. The inhibition in experiment [1] was -3.4% (inactive); in experiment [3], 26.6% (inactive); in experiment [7], 11.2% (inactive); in experiment [8] it was 17.1% (inactive). For the same compound, the inhibition of aggregation in experiment [2] is -9.7% (inactive). Besides, the nuclei count in experiment [2] was found to be 103%; in experiment [3], 112%. The fluorescence slope in experiment [4] was -0.615 (inactive). Also, the NADPH fluorescence slope in experiment [5] is 3e-05 (inactive). Also, in experiment [6], the slope was 0.00593 (inactive).
